Laboratory results reported in ChEMBL document CHEMBL4513216, “Probing the Open Global Health Chemical Diversity Library for Multistage-Active Starting Points for Next-Generation Antimalarials” (ACS Infect Dis, 2020).
In all, about 68,000 compounds went through this assay and about 2,700 (4%) showed an effect of 50% or more. What follows is part of a selection rich in strong results, with near analogues and random picks from the rest.

Test system: Plasmodium berghei
Experiment: Screen against P. berghei liver stage (PbLuc), transformed with Luciferase, at 2uM
Format: functional, HepG2
Details: tested at 2 uM

| SMILES | INHIBITION |
| --- | --- |
| CCS(=O)(=O)N(C)C1CCN(C(=O)c2cc(C)cc(C)c2)CC1 | -37.02% |
| O=C(CN1CCCC1)N1CCCC(c2cc(=O)n3c(n2)CCCCC3)C1 (centres undefined) | 18.22% |
| CCn1nc(C)c(NC(=O)CN2CC[C@@H](F)C2)c1C | -28.65% |
| CSC(C)(C)CNC(=O)NCc1cccc(-n2ccnc2)c1 | -27.12% |
| Cc1cc(=O)[nH]c(=O)n1COCCOCc1ccccc1 | 30.48% |
| CCc1csc(C2CCCN(C(=O)c3ccc(OC)nn3)C2)n1 (centres undefined) | 11.18% |
| Cc1cccnc1NC(=O)c1ccc(-n2cncn2)nn1 | 9.92% |
| CCN(C)C[C@@H]1CN(Cc2cccc(Cl)c2)C[C@@H]1CO | 38.97% |
| O=C([C@H]1C[C@@H]2CCN(c3cccc(F)c3)C[C@H]2O1)N1CCCC1 | 39.51% |
| FC(F)(F)c1ccc2nc([C@H]3CCN(C4CCOCC4)C3)[nH]c2c1 | 54.16% |
| Cc1nn(CC(=O)O)c(C)c1NS(=O)(=O)c1cc2ccccc2s1 | -38.97% |
| O=C1COC2(CCN(Cc3cccnc3)CC2)CN1 | 11.87% |
| CCc1nccn1-c1cccc(C2CCN(C(=O)COC)CC2)n1 | 47.4% |
| CC(NCC(=O)NCC(=O)Nc1ccc(F)cc1)c1cccs1 (centres undefined) | 16.95% |
| CN(Cc1ccccc1)CC(O)Cn1cnc2ccc(Br)cc2c1=O (centres undefined) | -12.19% |
| Cc1cn[nH]c1C1COCCN1C(=O)c1ccc2c(c1)CCCC2 (centres undefined) | 72.17% |
| CCNC(=O)O[C@H]1COCCN(c2nc3ccccc3s2)C1 | 29.85% |
| Cn1c(=O)oc2cc(Nc3nccnc3C#N)ccc21 | 9.42% |
| COc1cccc(NC(=O)NCC(Cc2cnn(C)c2)C(N)=O)c1 (centres undefined) | 55.25% |
| Cc1nc(CC(=O)N2CCC(Nc3cccnn3)CC2)cs1 | 3.97% |
| CCc1ccc(C(=O)NC2CCN(c3cnn(C)c3)C2=O)o1 (centres undefined) | 26.65% |
| CSCC(C)(O)CNC(=O)c1ccc(F)cc1Cl (centres undefined) | -29.65% |
| Cc1noc(COCC(=O)N2CCCC(c3nccs3)C2)n1 (centres undefined) | -7.96% |

| SMILES | INHIBITION |
| --- | --- |
| COc1c(CNC2CCCN(c3ncccn3)C2)c(C(C)C)nn1C (centres undefined) | 56.02% |
| O=c1ccc2c(n1Cc1cccnc1)CCN(Cc1ccoc1)CC2 | 0.13% |
| COc1cc(C(C)=O)ccc1OC12CCCN(CC1)C2 (centres undefined) | -18.6% |
| c1ccc(OCc2n[nH]c3c2CN(Cc2cccs2)C3)nc1 | 29.45% |
| CCCOc1ncccc1CNc1nnc(C)c(C)c1C#N | 42.12% |
| NC(=O)CC1CCN(CC(O)c2ccc(Br)cc2)CC1 (centres undefined) | -58.06% |
| Cc1ncc(CN2CCC(c3nc4cc(Cl)ccc4o3)CC2)s1 | 56.38% |
| CN1C(=O)CCC12CCC(NCc1ccsc1)CC2 (centres undefined) | 51.81% |
| CCNc1ncc(C(=O)NCCc2csc(-c3ncccn3)n2)cn1 | 69.79% |
| O=S(=O)(NCC1(c2cccs2)CCOCC1)c1cccnc1 | -0.59% |
| Cc1ccc(CN2Cc3ccnn3CC(COCc3cccnc3)C2)o1 (centres undefined) | 49.25% |
| CNC(=O)COc1cccc(CNCc2c(C)noc2C)c1 | -16.18% |
| C1CCC(CO[C@@H]2CC[C@H]3[C@H]2OCCN3CC2CCOCC2)C1 | 42.01% |
| Cc1n[nH]c(C)c1-c1nccnc1CC1CCCN(C)C1 (centres undefined) | 31.98% |
| CC(C)=CCN1CCN(C(=O)COc2ccccc2)[C@H]2CS(=O)(=O)C[C@H]21 | 41.68% |
| CCn1cc(CN2CCc3nc(N4CCOCC4)nc(O)c3CC2)cn1 | 7.86% |
| COc1ccc(CN2CCc3nc(C4CCCCN4C)ncc3C2)cc1 (centres undefined) | -8.87% |
| COc1ccc(OC)c(CN(C)c2ncc(S(N)(=O)=O)s2)c1 | -28.18% |
| Cc1ccc(C2COCCN2C(=O)c2ccc(C#N)cc2)o1 (centres undefined) | 54.44% |
| CC(C)(CNc1ccc(S(=O)(=O)C(F)F)cc1)N1CCOCC1 | 5.02% |
| Cc1cccc(CNC2CCCc3c2cnn3C)c1 (centres undefined) | 51.21% |
| CN(C)CCN1CC(C(=O)NCc2cn3cccnc3n2)CC1=O (centres undefined) | 11.37% |
| Cc1ccc(NC(=O)N(CCO)CCO)c(OCc2ccccc2)c1 | 68.73% |

| SMILES | INHIBITION |
| --- | --- |
| COC[C@]1(O)CCN(Cc2cnc(N3CCOCC3)nc2)CC1(C)C | 52.31% |
| CCc1cnc(CN2C(=O)CC3(CCSC3)C2=O)o1 (centres undefined) | 15.39% |
| CCN(CC)C(=O)CSc1sc2c(O)cc(=O)[nH]c2c1C(N)=O | -56.02% |
| CCC(NC1Cc2ccccc2C1)c1ccc(S(C)(=O)=O)cc1 (centres undefined) | 10.02% |
| Cc1nc(CC(=O)N2CCc3nc(-c4cnccn4)nc(O)c3C2)cs1 | 34.9% |
| CCN1CCC(NC(=O)CN2CCCC2Cn2nc(C)nc2C)CC1 (centres undefined) | -2.82% |
| CCO[C@H]1CO[C@@]2(CCN(Cc3ccc4c(c3)OCO4)C2)C1 | -23.42% |
| COCc1nc(C(=O)N2CCCCC2Cn2cc(C)cn2)cs1 (centres undefined) | 29.71% |
| O=C(C1CC1)N1CCC[C@]2(C[C@@H](OCc3ccncc3)CO2)C1 | 2.4% |
| Cc1ccc(C2CCCCCN2CCNS(C)(=O)=O)o1 (centres undefined) | 48.21% |
| COc1ccc(OC)c(CCNc2ncc(S(N)(=O)=O)s2)c1 | -0.95% |
| O=C(NCCc1ccc(Cl)s1)N1CCS(=O)(=O)CC1 | -13.46% |
| COc1ccc(N(C)C(=O)C2CN(C)CCO2)cc1F (centres undefined) | 71.05% |
| CN(Cc1nc(C2CC2)no1)C(=O)c1cccc(CC2CCNCC2)c1 | -11.41% |
| Cc1nc(CC(=O)N2CCCC2Cn2cccn2)cs1 (centres undefined) | 34.53% |
| O=C(NCCCn1ccnn1)C1CCCN(C2CCCC2)C1 (centres undefined) | 27.11% |
| CCN1CCNC(=O)C12CCN(S(=O)(=O)c1ccccc1)CC2 | -2% |
| CCN1C(=O)C(c2ccccc2)CC12CCN(c1ncccn1)CC2 (centres undefined) | 30.4% |
| NS(=O)(=O)c1ccc(F)c(C(=O)NCCSc2ccccn2)c1 | 32.97% |
| COCCNc1ccccc1CNC(=O)C1CCCOC1 (centres undefined) | -4.26% |
| COc1cccc(SCCCn2cnc3c(N)ncnc32)c1 | 52.19% |
| COCc1ncc(CN2CCC3(CCNC(=O)CC3)CC2)cn1 | 53.55% |
| CNC(=O)c1csc(-c2cccnc2)n1 | 30.63% |
